According to the supplement of paper PMC6555819:

Tests used:
Experiment in all cases: PBM binding z-score (relative to random genomic background probes); higher = stronger binding; sequences stand for … in GC…GCGATTGACAGCGTAGAATGAAGG
[1] = test system: FXR:RXRa (NR concentration 270 nM, RXRa partner concentration 90 nM)
Outline: (§1)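 Ligand-free nuclear receptor dimers were bound for 1 h to custom Agilent 4×180K protein-binding microarrays. Detection used antibodies against each partner (one per run). Binding z-scores rest on regression-normalized fluorescence, with random background probes as the reference.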

[2] = test system: LXRa:RXRa (NR concentration 270 nM, RXRa partner concentration 90 nM)
Outline: as §1

[3] = test system: LXRa homodimer (NR concentration 270 nM)
Outline: as §1

[4] = test system: LXRb:RXRa (NR concentration 270 nM, RXRa partner concentration 90 nM)
Outline: as §1

[5] = test system: LXRb homodimer (NR concentration 270 nM)
Outline: as §1

[6] = test system: PPARa:RXRa (NR concentration 270 nM, RXRa partner concentration 90 nM)
Outline: as §1

[7] = test system: PPARg:RXRa (NR concentration 180 nM, RXRa partner concentration 90 nM)
Outline: as §1

[8] = test system: PPARg:RXRa 270nM:90nM, anti-RXR (NR concentration 270 nM, RXRa partner concentration 90 nM)
Outline: as §1

[9] = test system: PPARg:RXRa 30nM:10nM, anti-RXR (NR concentration 30 nM, RXRa partner concentration 10 nM)
Outline: as §1

[10] = test system: PPARg:RXRa 90nM:30nM, anti-RXR (NR concentration 90 nM, RXRa partner concentration 30 nM)
Outline: as §1

Row | Sequence | PBM binding z-score [1] | PBM binding z-score [2] | PBM binding z-score [3] | PBM binding z-score [4] | PBM binding z-score [5] | PBM binding z-score [6] | PBM binding z-score [7] | PBM binding z-score [8] | PBM binding z-score [9] | PBM binding z-score [10]
1 | CCCAGCAGGCCAATCTGGGTCACTCAAGGCTTGA | 0.369 | 1.43 | -0.513 | 0.944 | -1.13 | 3.19 | 1.76 | 2.13 | -0.161 | 1.13
2 | TCAGATAGGTAAACAGGTGAAAGTCCGTAAGTTA | 0.678 | 0.827 | 0.121 | 0.939 | -0.225 | 2.07 | 1.3 | 2.9 | 4.02 | 3.81
3 | CGGACTAGGTCATTGACAGGACAGTGAATAGTAA | 3.76 | 2.45 | 0.229 | 1.86 | -0.21 | 4.05 | 6.69 | 5.73 | 2.87 | 4.89
4 | AGACTGAGGTTACCAAAGATCAGGGAAACGCTTG | 1.67 | 5.98 | -0.277 | 3 | -0.462 | 2.79 | 1.29 | 1.54 | 0.351 | 1.05
5 | TCTCGGAGGACACGTAGGTCAGAGCTTTCCAGAG | 0.6 | 0.395 | -0.0787 | 0.22 | -0.976 | 1.09 | 0.109 | 1.13 | 2.08 | 1.61
6 | GCTGCTAGGTCAGCTGATGGTCAGCTAAAGCTCG | 1.21 | 0.513 | -0.477 | 0.0658 | -1.13 | 1.58 | 0.146 | 1.01 | -0.292 | 0.544
7 | CCTACTGGGCCATTTAGAGGTCATTGATCATATG | 2.82 | 4.87 | 8.57 | 3.98 | 0.803 | 3.78 | 2.24 | 3.15 | 0.977 | 2.11
8 | TAGCCTAGGTCATTGGGCCAGTATGGTACGCATC | 4.05 | 3.25 | 0.37 | 2.07 | 0.231 | 3.63 | 3.54 | 3.7 | 0.478 | 2.47
9 | CCGACTGGGGCAGAAAGGTTACCATTCCATCCGG | 0.282 | 0.271 | -0.165 | 0.84 | -1.08 | 1.93 | 1.48 | 2.66 | 0.414 | 2.13
10 | ACTAGCAGGCCAAGGGTCGCTCAAGATTAGTCCG | -0.247 | 0.0805 | -0.567 | 0.0881 | -0.965 | 2.36 | 4.99 | 6.2 | 3.7 | 5.95
11 | CCTACTGGGCCCTCAGGTCATTGATATCAACGTT | 0.913 | 0.734 | 0.835 | 1.2 | -0.368 | 1.5 | 0.069 | 1.15 | -0.276 | 0.433
12 | CTACCAAGGTAAACAAGGTCGTTGATTACTATTC | 0.877 | 1.37 | 0.268 | 1.56 | -0.376 | 1.57 | 0.314 | 0.42 | -0.128 | 0.258
13 | GCTGCTAGGACAGGTTGGTCAGCTAACGGGTACG | -0.662 | -0.909 | -0.343 | -0.926 | -0.654 | -0.661 | 0.0442 | -0.697 | -1.16 | -0.722
14 | TTTCGGAGGACACGAAGGTCAGAGCTTTCCAGAG | 1.83 | 1.7 | 0.81 | 1.61 | -0.442 | 2.12 | 0.582 | 1.32 | 0.325 | 0.593
15 | TCTTGTAGATCAAGCAGGATAAGAAAGCCTGAGT | -0.0578 | -0.0477 | -0.267 | -0.411 | -0.605 | 0.163 | -0.0969 | 0.937 | 2.58 | 1.76
16 | CAAATTAGGTCAAAGGTCAAAGTCGAGCCAACCA | 8.64 | 7.33 | 6.11 | 7.29 | 3.55 | 7.52 | 14 | 11.2 | 13.6 | 13.7
17 | AGTCAAAGTTCAGGACGAGCTAACGTAAAGCACG | 3.87 | 3.76 | 0.971 | 1.55 | 0.0911 | 3.08 | 4.04 | 4.89 | 2.01 | 4.19
18 | GCTAGGTGGTCAGTAAAAGGTCACACACCGGTCG | 3.63 | 4.57 | 4.44 | 4.2 | 0.699 | 4.56 | 2.78 | 4.14 | 1.72 | 3.51
19 | GCGACTAGGGCATCAGCAGGTTACCATAACTTAA | -0.0195 | -0.0261 | -0.362 | -0.000126 | -0.683 | 0.802 | 1.41 | 1.17 | -0.0852 | 0.611
20 | TCTTGTAGATCCATAGAGGTTAAGAAAGTGCGCT | 0.485 | 3.32 | -0.138 | 1.43 | 0.453 | 1.16 | -0.272 | 1.18 | 2.32 | 1.65

Row | Sequence | PBM binding z-score [1] | PBM binding z-score [2] | PBM binding z-score [3] | PBM binding z-score [4] | PBM binding z-score [5] | PBM binding z-score [6] | PBM binding z-score [7] | PBM binding z-score [8] | PBM binding z-score [9] | PBM binding z-score [10]
21 | CCTACTGGGCCATTCAGAGGTCGTTGATCATATG | 0.36 | 0.813 | 0.735 | 0.964 | -0.712 | 1.97 | 0.916 | 1.26 | -0.074 | 0.672
22 | CAAACTAGGTTACCGGAAGGTCAAAGTCCGCATG | 4.06 | 5.04 | 4.5 | 4.05 | 1.13 | 4.85 | 6.22 | 5.55 | 2.78 | 4.83
23 | ATATGTCGGTTACATCCGGGTCATTCAGGCTATG | 1.65 | 2.86 | 1.27 | 1.92 | 0.559 | 2.79 | 1.55 | 1.48 | 0.573 | 1.09
24 | CGTCCAAGGCCAAGGTCAGTGAAAGAGACTCGAA | 1.58 | 1.15 | -0.343 | 1.21 | -0.878 | 2.04 | 0.804 | 0.725 | -0.305 | 0.665
25 | CCTTACGGGTCATTCCAGGTTATAGCATCGGAGT | 6.28 | 7.32 | 2.01 | 4.7 | 0.548 | 4.94 | 3.32 | 4.21 | 1.14 | 2.4
26 | TCTTGTAGATCTATAGAGGTTAAGAAAGTGCGCT | 0.449 | 3.17 | 0.171 | 1.78 | -0.194 | 1.81 | 0.274 | 1.62 | 2.58 | 2.23
27 | TTACCAAGGTGAAGGTTGTTGATCCCTCTGTAGA | 0.965 | 0.801 | -0.298 | 0.622 | -0.706 | 1.61 | 1.21 | 2.25 | 1.07 | 1.96
28 | ATCTCTAGGTAAAAGTTCAGTGCATCCCGAGGAT | 0.914 | 1.67 | 1.72 | 0.979 | 0.86 | 4.39 | 8.17 | 7.48 | 7.56 | 8.52
29 | CCTAGTTGGTCAAGGCCACACACGCTATAGGTAC | 0.421 | 0.312 | 0.477 | 0.547 | 0.294 | 0.252 | 0.917 | 0.608 | -0.0145 | 0.142
30 | ATACCACGGTGATCGTGAGGTCGTTGATACTAAC | 1.06 | 0.834 | 0.899 | 0.931 | -0.0132 | 0.958 | 0.3 | 0.0838 | -0.0631 | 0.19
31 | ACTATTAGTTGACTTAGGGCAACCGGTACGACGC | 0.0418 | 0.216 | 0.333 | 0.0684 | 0.939 | 0.187 | 0.638 | 0.108 | 0.302 | 0.142
32 | GTACCAAGGTGAATCGGTCGTTGATGAGTAGGCG | 0.346 | 0.0414 | -0.326 | -0.181 | -0.693 | 1.05 | 0.567 | 0.624 | -0.427 | 0.0488
33 | TAGCATAGGTCATTCAGGGGCCAGTATAGAAAGC | 6.82 | 5.38 | 1.82 | 4.56 | 1.73 | 5.15 | 3.49 | 4.27 | 1.5 | 3.18
34 | CCTGCTAGGTCATGGGCAGCTAATCTACAGTATG | 4.12 | 2.55 | -0.0623 | 1.29 | -0.864 | 3.72 | 2.82 | 3.2 | 0.94 | 1.97
35 | CGAACGAGGGCATGAGTTGATAGAAAATGCCGAT | 0.363 | 0.324 | -0.393 | 0.256 | -0.832 | 1.58 | 1.42 | 1.33 | 0.36 | 0.956
36 | GATACAGTGTCAAGGCCAGAGTACGCGTATTGAT | -0.101 | -0.189 | -0.775 | -0.147 | -0.421 | 0.43 | 0.593 | 0.129 | -0.172 | -0.0433
37 | CAAACTAGGTCACAGAGGTCAAGGTCCGTGCGTA | 7.39 | 6.46 | 5.6 | 5.68 | 1.33 | 6.48 | 10.1 | 8.21 | 6.84 | 8.39
38 | ACTATGAGTTGACTTAGGGCAACCGATACGACGC | 0.53 | 0.591 | 0.2 | 0.365 | 0.578 | 0.327 | 1.08 | 0.524 | 0.371 | 0.418
39 | TCATAAAGGTAAAGGTGAAAGTCGAACGATATGA | 1.63 | 1.78 | -0.143 | 1.63 | -0.307 | 3.51 | 4.7 | 5.2 | 5.07 | 5.53
